The source of these data is PubChem BioAssay.

Each structure is given as a SMILES string. Several values for one entry are separate records, joined by “and”; a condition that tells them apart may be missing. Equal values may be shown once. Values without a mark were called inactive. How the calls were made is not given here.

The nature of the test: blockers of DNA damage checkpoint Chk1 activation – imaging, HeLa, hydroxyurea, phospho-Chk1 nuclear intensity, primary screen (AID 1187). Further: test concentration not given here. Particulars: hydroxyurea-induced phospho-Chk1 immunofluorescence imaging, higher = more signal.
As for `C#CCN1C(/C=C/c2ccccc2)C(=O)OC[C@H]1c1ccccc1` (stereo not given in full), the z-score was -0.322 and -0.239. For `C=CCN(C(=O)C1N(c2c(Cl)cccc2CO)C(=O)C2C(C(=O)O)C3C=CC21O3)C(C)(C)C` (stereo not given) the value was 0.0398 and 1.14.

Take `C=CCN(CCCC)C(=O)C(c1cccs1)N(CCOCCO)C(=O)/C=C\C(=O)O` (stereo not given): the z-score is 0.132 and 1.47. For the molecule `C=CCN(CCCC)C(=O)C1N(CCCCCCO)C(=O)C2C(C(=O)O)C3C=CC21O3` (stereo not given), the z-score was 0.977 and 1.09.

In the case of `C=C[C@@H](OC)[C@H](O)c1ccc(O)c(F)c1`, the z-score was 0.496 and 0.357.
